Assay [1] in a line: binders of probe aFSTL3 on microarray, primary screen, stem cell growth factor project, biochemical, small-molecule microarray, fluorescence 635/667 (AID 1064).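 Also: measures binding of the biotinylated anti-FSTL3 antibody to printed compounds.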 To be noted: higher = more signal.
Assay [2] in a line: binders from COS7 lysate, DM2A8 probe, primary screen, torsin A project, cell lysate, small-molecule microarray, fluorescence 635/667 (AID 1065). To be noted: higher = more signal, COS7 lysate expressing mutant human TOR1A.
Assay [3] can be described thus: binders of probe aFGF2 on microarray, primary screen, stem cell growth factor project, biochemical, small-molecule microarray, fluorescence 635/667 (AID 1067).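 Also: measures binding of biotinylated aFGF2 protein to printed compounds on slides; z-score merges feature fluorescence and signal-to-noise across triplicate slides.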 To be noted: higher = more signal.
Assay [4] is described as follows: binders of probe aFGF10 on microarray, primary screen, stem cell growth factor project, biochemical, small-molecule microarray, fluorescence 635/667 (AID 1071).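 Also: score merges 667 nm spot intensity and signal to noise from triplicate slides.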 As to conditions: higher = more signal.
The target of assay [5] is Neurogenic locus notch homolog protein 2 (Homo sapiens) (UniProt Q04721). The assay can be described thus: Notch2 binders on small-molecule microarrays, primary screen, biochemical, small-molecule microarray, 635 nm fluorescence, stem cell growth factors (AID 1073). To be noted: Notch2 binding, higher = more signal.
Neurogenic locus notch homolog protein 2 (Homo sapiens), sequence (Q04721 whole entry, looked up, canonical isoform): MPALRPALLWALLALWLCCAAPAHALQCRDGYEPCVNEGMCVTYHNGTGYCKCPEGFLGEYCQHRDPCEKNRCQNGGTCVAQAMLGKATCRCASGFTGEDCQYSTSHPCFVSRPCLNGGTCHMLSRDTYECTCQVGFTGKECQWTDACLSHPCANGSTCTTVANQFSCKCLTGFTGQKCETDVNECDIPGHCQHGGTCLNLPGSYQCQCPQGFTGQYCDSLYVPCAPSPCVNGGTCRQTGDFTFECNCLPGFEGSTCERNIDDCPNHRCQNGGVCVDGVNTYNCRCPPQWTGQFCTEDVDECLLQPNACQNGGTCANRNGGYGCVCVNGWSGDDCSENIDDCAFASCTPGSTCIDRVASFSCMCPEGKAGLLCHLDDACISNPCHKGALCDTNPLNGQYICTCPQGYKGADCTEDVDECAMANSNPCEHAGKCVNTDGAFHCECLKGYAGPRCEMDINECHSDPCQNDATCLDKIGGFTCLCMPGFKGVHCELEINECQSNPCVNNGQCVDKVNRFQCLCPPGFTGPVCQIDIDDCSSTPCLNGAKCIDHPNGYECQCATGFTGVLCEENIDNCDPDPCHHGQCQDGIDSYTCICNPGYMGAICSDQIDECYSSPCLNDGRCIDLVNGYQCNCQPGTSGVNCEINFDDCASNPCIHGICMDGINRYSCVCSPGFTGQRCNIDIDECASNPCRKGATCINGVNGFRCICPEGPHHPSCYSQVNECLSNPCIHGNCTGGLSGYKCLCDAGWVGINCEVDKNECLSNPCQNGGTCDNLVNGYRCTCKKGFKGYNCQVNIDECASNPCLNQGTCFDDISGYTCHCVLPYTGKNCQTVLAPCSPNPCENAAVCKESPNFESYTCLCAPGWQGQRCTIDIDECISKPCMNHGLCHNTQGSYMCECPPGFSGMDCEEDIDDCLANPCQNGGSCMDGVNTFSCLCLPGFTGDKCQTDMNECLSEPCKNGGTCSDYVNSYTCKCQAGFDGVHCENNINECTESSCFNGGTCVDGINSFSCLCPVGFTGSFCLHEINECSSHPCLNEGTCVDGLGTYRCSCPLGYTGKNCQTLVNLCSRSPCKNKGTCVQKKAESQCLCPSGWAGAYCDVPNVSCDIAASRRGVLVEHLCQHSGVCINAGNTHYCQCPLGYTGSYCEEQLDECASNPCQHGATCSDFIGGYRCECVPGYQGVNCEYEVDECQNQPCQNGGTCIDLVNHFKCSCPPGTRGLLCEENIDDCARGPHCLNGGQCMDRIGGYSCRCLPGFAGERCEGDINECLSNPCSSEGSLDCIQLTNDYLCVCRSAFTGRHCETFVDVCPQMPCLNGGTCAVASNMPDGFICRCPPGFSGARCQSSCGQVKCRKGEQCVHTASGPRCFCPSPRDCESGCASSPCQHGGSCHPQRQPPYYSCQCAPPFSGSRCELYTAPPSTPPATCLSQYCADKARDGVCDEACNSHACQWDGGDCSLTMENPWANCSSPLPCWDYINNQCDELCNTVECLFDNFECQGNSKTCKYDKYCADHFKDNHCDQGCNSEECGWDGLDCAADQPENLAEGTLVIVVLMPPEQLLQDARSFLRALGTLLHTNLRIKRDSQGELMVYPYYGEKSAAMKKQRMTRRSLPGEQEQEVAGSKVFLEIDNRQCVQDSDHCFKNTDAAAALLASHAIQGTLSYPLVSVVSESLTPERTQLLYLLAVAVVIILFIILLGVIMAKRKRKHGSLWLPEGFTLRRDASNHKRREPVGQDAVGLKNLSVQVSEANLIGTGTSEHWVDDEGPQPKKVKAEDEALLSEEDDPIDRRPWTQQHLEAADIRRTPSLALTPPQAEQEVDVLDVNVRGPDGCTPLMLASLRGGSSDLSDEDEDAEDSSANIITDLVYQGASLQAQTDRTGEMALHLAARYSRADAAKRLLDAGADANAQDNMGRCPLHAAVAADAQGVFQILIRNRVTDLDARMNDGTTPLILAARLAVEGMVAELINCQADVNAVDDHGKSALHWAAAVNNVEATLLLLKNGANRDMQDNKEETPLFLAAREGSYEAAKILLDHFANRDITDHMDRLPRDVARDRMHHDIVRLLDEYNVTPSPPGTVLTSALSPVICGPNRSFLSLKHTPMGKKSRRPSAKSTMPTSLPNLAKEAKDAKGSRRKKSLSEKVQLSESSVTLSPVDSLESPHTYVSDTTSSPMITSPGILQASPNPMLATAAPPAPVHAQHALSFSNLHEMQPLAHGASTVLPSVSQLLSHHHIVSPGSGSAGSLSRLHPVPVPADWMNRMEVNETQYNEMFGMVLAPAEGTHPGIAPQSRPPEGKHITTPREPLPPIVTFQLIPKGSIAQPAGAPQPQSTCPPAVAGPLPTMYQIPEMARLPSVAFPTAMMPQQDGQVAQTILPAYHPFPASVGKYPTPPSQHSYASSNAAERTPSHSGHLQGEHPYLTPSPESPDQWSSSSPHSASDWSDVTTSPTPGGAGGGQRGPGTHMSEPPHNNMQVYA
For assay [6], the target named is Pro-neuregulin-1, membrane-bound isoform (Homo sapiens) (UniProt Q02297). Kind of assay: NRG1 binders on small-molecule microarrays, primary screen, psychiatric disease protein project, biochemical, small-molecule microarray, fluorescence 635/667 (AID 1075).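 Also: score combines 667 nm spot fluorescence with signal to noise.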 To be noted: NRG1 binding, 635 nm fluorescence, higher = more signal.
Pro-neuregulin-1, membrane-bound isoform (Homo sapiens), sequence (Q02297 whole entry, looked up, the tested form may be a part, canonical isoform): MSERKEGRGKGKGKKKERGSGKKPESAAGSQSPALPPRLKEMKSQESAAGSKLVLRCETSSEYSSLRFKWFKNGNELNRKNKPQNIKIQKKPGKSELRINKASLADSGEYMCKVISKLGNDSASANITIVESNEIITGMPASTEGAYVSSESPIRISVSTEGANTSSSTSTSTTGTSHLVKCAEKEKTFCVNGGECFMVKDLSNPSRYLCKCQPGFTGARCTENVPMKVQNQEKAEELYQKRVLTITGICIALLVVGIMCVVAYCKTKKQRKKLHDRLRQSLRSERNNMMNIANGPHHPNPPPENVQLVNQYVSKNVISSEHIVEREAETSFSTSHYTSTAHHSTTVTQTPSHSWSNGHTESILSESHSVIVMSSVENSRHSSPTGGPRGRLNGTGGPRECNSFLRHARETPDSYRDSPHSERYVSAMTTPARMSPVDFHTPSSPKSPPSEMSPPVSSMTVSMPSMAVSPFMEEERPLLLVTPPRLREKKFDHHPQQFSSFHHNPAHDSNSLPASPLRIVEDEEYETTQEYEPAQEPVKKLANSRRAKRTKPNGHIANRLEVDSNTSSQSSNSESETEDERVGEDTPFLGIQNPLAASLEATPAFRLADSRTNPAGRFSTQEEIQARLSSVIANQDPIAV
Assay [7] relates to Neuregulin-1 EGF-like domain. Kind of assay: binders of neuregulin-1 EGF-like domain, primary screen, biochemical, small-molecule microarray, 635 nm fluorescence (AID 1081).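 Also: binding of the protein to compounds printed on small-molecule microarray slides.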 To be noted: small-molecule microarray binding, higher = more signal.
The nature of assay [8]: FRG1 promoter luciferase signal modulators, primary screen, FRG1 inhibition for FSHD, cell-based, C2C12 myotubes, firefly/Renilla luciferase, luminescence (AID 1084). To be noted: higher = more signal, called active from +8 up or from −8 down.
Assay [9] in a line: binders of probe aFST on microarray, primary screen, stem cell growth factor project, biochemical, small-molecule microarray, fluorescence 635/667 (AID 1086).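 Also: score merges 667 nm fluorescence with signal-to-noise of each printed compound spot.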 As to conditions: higher = more signal.
Assay [10] can be described thus: binders of probe aHhip on microarray, primary screen, stem cell growth factor project, biochemical, small-molecule microarray, fluorescence 635/667 (AID 1087).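 Also: score merges spot fluorescence at 667nm with spot signal to noise ratio.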 To be noted: higher = more signal.
In assay [11] the test system is PRMT1 (protein arginine N-methyltransferase 1). The assay can be described thus: PRMT1 binders on small-molecule microarrays, primary screen, biochemical, small-molecule microarray, 635 nm fluorescence (AID 1088).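 Also: binding of Prmt1 protein to compounds spotted on small-molecule microarray slides.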 As to conditions: small-molecule microarray binding, higher = more signal.
Assay [12] is described as follows: yeast growth modulation, basal conditions, primary screen, YJM789 clinical isolate, OD600, 24 h (AID 1089).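 Also: growth of clinical yeast isolate S. cerevisiae YJM 789 seeded 1000 cells per well; test concentration not given here.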 To be noted: S. cerevisiae YJM789 growth, higher = more signal, called active from +8 up or from −8 down.
Assay [13] is described as follows: fission yeast growth modulation, primary screen, strain 972, OD600, 24 h, no modulator (AID 1090).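 Also: basal condition with compound alone and no growth modifier present; test concentration not given here.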 As to conditions: S. pombe 972 growth, higher = more signal, called active from +8 up or from −8 down.
The nature of assay [14]: S. cerevisiae growth modulation with rapamycin, primary screen, strain BY4716, OD600, 96 h (AID 1091). Also: test concentration not given here. As to conditions: higher = more signal, called active from +8 up or from −8 down.
For assay [15], the target named is Torsin-1A-interacting protein 2 (Homo sapiens) (UniProt Q8NFQ8). Kind of assay: LULL1 binders on small-molecule microarray, primary screen, cell lysate, human LULL1 lysate, 635/667 nm fluorescence (AID 1092).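 Also: probe is lysate of COS7 cells overexpressing human LULL1; score merges per-feature 667 nm fluorescence with signal-to-noise.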 As to conditions: hLULL1 lysate binding, 635 nm fluorescence, higher = more signal.
Torsin-1A-interacting protein 2 (Homo sapiens), sequence (Q8NFQ8 whole entry, looked up): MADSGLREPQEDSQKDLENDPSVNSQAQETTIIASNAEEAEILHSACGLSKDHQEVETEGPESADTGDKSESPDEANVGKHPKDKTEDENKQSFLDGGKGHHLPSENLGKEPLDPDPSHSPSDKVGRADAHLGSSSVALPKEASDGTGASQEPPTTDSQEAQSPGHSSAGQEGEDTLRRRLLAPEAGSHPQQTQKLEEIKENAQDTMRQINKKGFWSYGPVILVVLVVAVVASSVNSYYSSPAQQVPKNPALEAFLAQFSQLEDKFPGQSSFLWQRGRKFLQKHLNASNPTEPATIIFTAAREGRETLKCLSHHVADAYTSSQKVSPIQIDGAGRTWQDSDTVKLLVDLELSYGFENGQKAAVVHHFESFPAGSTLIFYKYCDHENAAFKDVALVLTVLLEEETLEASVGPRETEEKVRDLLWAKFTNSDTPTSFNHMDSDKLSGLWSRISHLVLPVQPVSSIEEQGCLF
A short description of assay [16]: E. coli growth modulation, two-sided OD650, primary screen, E. coli filamentation project, strain DRC41, 24 h (AID 1093).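 Also: MC1000 strain lacking acrAB efflux and sulA so SOS filamentation is blocked; test concentration not given here.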 As to conditions: OD650, 24 h, higher = more signal, called active from +8 up or from −8 down.
A short description of assay [17]: small-molecule microarray binders of probe aLefty2, primary screen, biochemical, biotinylated probe, 635/667 nm fluorescence (AID 1094).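 Also: score merges spot fluorescence near 667 nm with spot signal-to-noise ratio.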 As to conditions: higher = more signal.
Assay [18] has as its system Noggin (protein binding on small-molecule microarray). The assay can be described thus: Noggin binders on small-molecule microarray, primary screen, biochemical, 635/667 nm fluorescence (AID 1095).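 Also: score merges 667 nm feature fluorescence with signal to noise over triplicate slides.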 To be noted: 635 nm fluorescence, higher = more signal.
For assay [19], the target named is Neurogenic locus notch homolog protein 3 (Homo sapiens) (UniProt Q9UM47). The assay can be described thus: NOTCH3 binders on small-molecule microarray, primary screen, biochemical, 635/667 nm fluorescence (AID 1096). To be noted: NOTCH3 binding, 635 nm fluorescence, higher = more signal.
Assay [20] is described as follows: small-molecule microarray binders of probe aEGFR, primary screen, biochemical, biotinylated probe, 635/667 nm fluorescence (AID 1097).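 Also: probe is a biotinylated anti-EGFR antibody binding compounds printed on slides; score combines fluorescence near 667 nm and signal to noise of each spot.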 As to conditions: higher = more signal.

Each structure is given as a SMILES string. Activity calls are given as the source filed them.

As to `COc1ccc(C(=O)Nc2cccc(CN3C(=O)[C@@]4(O[C@@H](CC(=O)N5Cc6ccccc6C[C@H]5CO)[C@H]([Si](C)(C)c5ccc(OC)cc5)[C@H]4C)c4ccccc43)c2)cc1`, the composite z-score in assay [1] was 0.0279; in assay [2], 1.09; in [3] it was -0.0924; in assay [4] it was 0.505; in assay [5], 0.493; in assay [6] it was 0.598. Also, the composite z-score was 1.25 in assay [7]; 0.349 in assay [9]; -0.0994 in [10]; 1.55 in [11]; 1.71 in assay [15]; 0.0327 in assay [17]. The composite z-score in assay [18] was 1.25; in [19], 0.893; in [20] it was 0.0276. In addition, the z-score in assay [8] was -2.95 (inactive); in assay [12], -1.26 (inactive); in assay [13] it was 0.166 (inactive); in [14], 1.22 (inactive); in [16], -0.209 (inactive).
On to `COC(=O)[C@@]1(Cc2ccc(F)cc2)[C@H]2c3cc(C(=O)N(C)C)n(CCCNc4ccc(C(F)(F)F)cc4Cl)c3C[C@H]2CN1C(=O)c1ccccc1`, for which the composite z-score turned out to be 0.785 in assay [1]; 0.34 in [2]; 0.311 in [3]; 0.754 in assay [4]; 1.75 in assay [5]; 1.16 in assay [6]. The composite z-score in [7] was 1.27; in [9], 1.55; in assay [10], -0.114; in assay [11], 1.41; in assay [15], 3.36; in assay [17], 0.555. For the same compound, the composite z-score was found to be 0.282 in [18], 1.02 in assay [19] and 0.361 in assay [20]. Further, the z-score was 0.452 (inactive) in [8]; 0.406 (inactive) in [12]; 1.06 (inactive) in assay [13]; 5.11 (inactive) in assay [14]; -1.3 (inactive) in [16].
Consider `CCOC(=O)C1=C[C@@H](C(C)(C)C)N(S(=O)(=O)c2ccc(C)cc2)[C@H]1c1ccc(Cl)c(Cl)c1`, for which the composite z-score in [1] was -0.301; in assay [2], 0.134; in [3], 0.12; in assay [4] it was 0.614; in [5], 1.56; in assay [6] it was 1.53. The composite z-score in assay [7] was 0.911; in assay [9] it was 0.514; in assay [10] it was -0.236; in [11] it was 1.46; in assay [15], 2.68; in assay [17], 0.201. Besides, the composite z-score turned out to be 0.346 in assay [18], 1.09 in assay [19] and 0.239 in assay [20]. Besides, the z-score in assay [8] is -0.446 (inactive); in assay [12] it was 0.771 (inactive); in assay [13], 1.71 (inactive); in assay [14] it was 2.44 (inactive); in assay [16], -0.875 (inactive).
For the compound `C=CCC(OC(C)=O)[C@@H]1[C@@H](N(Cc2ccc(-c3ccccc3)cc2)C(=O)c2ccc(C)cc2)c2cc(OCCCO)ccc2N1C(=O)c1ccc2ccccc2n1` (stereo not given in full), the composite z-score in assay [1] was -0.131; in [2], 0.42; in [3], -0.0434; in assay [4] it was 0.199; in assay [5] it was 0.0291; in assay [6], 0.676. Besides, the composite z-score in assay [7] is -0.325; in [9], 0.13; in assay [10], 0.154; in assay [11], -0.11; in assay [15], 0.209; in [17] it was 0.407. Also, the composite z-score is -0.267 in assay [18], -0.197 in [19] and -0.0836 in [20]. Moreover, the z-score in assay [8] is -1.24 (inactive); in [12], -2.47 (inactive); in assay [13], -0.772 (inactive); in assay [14] it was -1.15 (inactive); in [16] it was 1.95 (inactive).
For `COc1cc2c(cc1O)C(c1ccc(CN3CCCC3)cc1)N(Cc1sc3ccccc3c1Cl)CC2` (stereo not given), the composite z-score in assay [1] is 0.719; in [2], -0.002; in assay [3] it was -0.0687; in assay [4] it was 0.156; in [5], 0.805; in assay [6] it was 0.072. Besides, the composite z-score in assay [7] is 1.17; in [9] it was 1.38; in assay [10], -0.214; in assay [11], 1.13; in assay [15], 1.93; in assay [17] it was 0.157. For the same compound, the composite z-score in assay [18] came to 0.369; in assay [19], 0.202; in assay [20] it was 0.0475. Further, the z-score in assay [8] was 0.0314 (inactive); in assay [12], -1.43 (inactive); in [13], -17.7 (active); in assay [14], -1.1 (inactive); in [16] it was 0.504 (inactive).

Source of the values: PubChem BioAssay.
